Assay results: PubChem BioAssay AID1792 (The Scripps Research Institute Molecular Screening Center, 2009)
Screen size: about 16,000 compounds; about 130 (0.81%) were called active. No stated cut-off is given here; in the data, active means inhibition above about 75%; inactive means the rest. The list comes from a sample in which actives are over-represented; it also holds similar structures and randomly drawn compounds.

What follows are compounds tested against NADPH oxidase 1 (Homo sapiens) (UniProt Q9Y5S8) (assay: inhibitors of human NADPH oxidase 1 (Nox1) (AID 1792)). Details: HT29 cells, luminol chemiluminescence ROS; at 6.7 µM; hits give high values.
Sequence of NADPH oxidase 1 (Homo sapiens) (Q9Y5S8 whole entry, looked up): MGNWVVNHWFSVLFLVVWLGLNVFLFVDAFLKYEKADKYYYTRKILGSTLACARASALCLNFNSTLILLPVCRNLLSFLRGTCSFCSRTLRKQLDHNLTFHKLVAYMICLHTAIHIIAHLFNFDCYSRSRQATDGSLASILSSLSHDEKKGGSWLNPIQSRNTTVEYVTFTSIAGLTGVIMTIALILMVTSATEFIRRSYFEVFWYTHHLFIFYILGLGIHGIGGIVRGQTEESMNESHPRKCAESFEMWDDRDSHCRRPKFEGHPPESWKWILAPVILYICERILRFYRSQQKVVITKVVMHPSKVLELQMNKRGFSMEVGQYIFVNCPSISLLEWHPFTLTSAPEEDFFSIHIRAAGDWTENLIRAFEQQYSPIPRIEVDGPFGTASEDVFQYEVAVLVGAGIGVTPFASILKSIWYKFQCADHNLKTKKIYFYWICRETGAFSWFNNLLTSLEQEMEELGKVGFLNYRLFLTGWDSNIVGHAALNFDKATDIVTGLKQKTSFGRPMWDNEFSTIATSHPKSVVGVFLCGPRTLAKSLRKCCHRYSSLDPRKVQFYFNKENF

| SMILES | inhibition |
| --- | --- |
| CCOC(=O)CC(=O)CSc1nnc(N)s1 | -48% (inactive) |
| CCCCNC(=O)OCCSCCS(=O)(=O)c1ccc(Cl)cc1 | -35% (inactive) |
| O=C(O)CC1(CC(=O)NCc2ccco2)CCCCC1 | -9.49% (inactive) |
| Cc1cc(Cl)ccc1NC(=S)NNC(=S)Nc1ccc(F)cc1 | 87.6% (active) |
| Cc1nc(-n2cccc2)sc1C(=O)N/N=C/c1ccccc1Cl | 6.52% (inactive) |
| N#Cc1cccnc1NNC(=O)Nc1ccc(OCc2ccccc2)cc1 | 61.8% (inactive) |
| COc1cccc(NC(=S)N(CCC#N)C2CCCCC2)c1 | -44.9% (inactive) |
| Cc1onc(-c2ccccc2)c1C(=O)Sc1ccc(C(F)(F)F)cn1 | -30.5% (inactive) |
| O=C(O)C#Cc1cccc2ccccc12 | -49.7% (inactive) |
| CN(Cc1nnc(-c2ccc3ccccc3c2)o1)c1nnc(C(F)(F)F)s1 | 10.6% (inactive) |
| O=C(Oc1ccccc1N1CCCCC1)c1sc2ccccc2c1Cl | 85.7% (active) |
| O=S(=O)(c1ccc(Cl)cc1)n1nccc1/C=C/c1cccs1 | -18.9% (inactive) |
| O=S(=O)(Cc1nnc(-c2cc(Cl)cc(Cl)c2)o1)c1ccc(Cl)cc1 | -4.49% (inactive) |
| CCOC(=O)Cc1cnc(NN=C2C3CC4CC(C3)CC2C4)s1 | 55.1% (inactive) |
| Cc1c(CC(=O)Oc2ccc([N+](=O)[O-])cc2)sc2ccc(Cl)cc12 | 15.6% (inactive) |
| CCOC(=O)NC(=O)/C(=C/NCc1cccs1)C(=O)OCC | -20.5% (inactive) |
| O=C(NCc1cc2ccccc2s1)C1CN(C(c2ccccc2)c2ccccc2)C1 | -2.49% (inactive) |
| Cc1[nH]c2ccccc2c1Sc1ccc(Cl)cc1 | -26.1% (inactive) |
| CCCN(CCC)S(=O)(=O)c1ccc(C(=O)N2CC3CCC(CC3)C2)cc1 | -49.5% (inactive) |
| CC1=CC(=O)C(CCC2=CC(=O)C(C)=CC2=O)=CC1=O | 87.8% (active) |

| SMILES | inhibition |
| --- | --- |
| NC(=O)c1ccc(-c2csnn2)cc1 | -4.63% (inactive) |
| O=C(Cn1nnc2ccccc21)NCCSCc1ccco1 | 16.2% (inactive) |
| O=C(NCc1ccccc1)c1cc2sccc2s1 | -33% (inactive) |
| COC(=O)c1c(C)noc1-c1ccno1 | -21.7% (inactive) |
| O=C(Nc1ccc(C(F)(F)F)cn1)c1ccc(Oc2cc(Cl)cc(Cl)c2)o1 | -58.2% (inactive) |
| CCOC(=O)O/N=C(\N)c1ccc(Cl)cc1 | 26% (inactive) |
| Cc1noc(C)c1S(=O)(=O)NCc1cc(F)cc2c1OCOC2 | -23.9% (inactive) |
| CCCCC#Cc1cncc(C(=O)NNC(=O)Nc2ccc(Cl)cc2)c1 | 11.2% (inactive) |
| COc1ccc(S(=O)c2ccccc2C(=O)O)c(C(=O)O)c1 (stereo not given) | -11.3% (inactive) |
| Cc1nn(-c2ccccc2)nc1C(=O)Nc1nnc(C2CC2)s1 | -13.2% (inactive) |
| CS/C(=N/S(=O)(=O)c1c(C)noc1C)NNC(=O)Nc1ccc(Cl)cc1 | 20% (inactive) |
| CCCCCCCCCCCCCC#CC(O)C(N)CO (stereo not given) | -24.7% (inactive) |
| O=C(NCc1csc(-c2cccs2)n1)Nc1ccccc1-c1ccccc1 | 11.9% (inactive) |
| C=C(C)c1cccc(C(C)(C)NC(=O)CC(C)=O)c1 | -17.3% (inactive) |
| O=C(c1ccc(C#Cc2ccccc2)o1)N1CCCCC1 | -23.7% (inactive) |
| O=S(=O)(c1ccc2c(c1)OCCO2)N1CCN(c2ccc(C(F)(F)F)cn2)CC1 | -13.2% (inactive) |
| Cc1oc(-c2ccc(Cl)cc2)cc1C(=O)O/N=C(\N)Cc1nc2cccnc2n1C1CC1 | 86.4% (active) |
| CC(C)(C)OC(=O)n1ccc2cc(Br)ccc21 | -51.3% (inactive) |
| Cc1ccc(S(C)(=O)=NC(=O)NS(=O)(=O)Oc2ccc(Cl)cc2Cl)cc1 (stereo not given) | -64.7% (inactive) |
| c1ccc(CN2CCN(Cn3nnc4ccccc43)CC2)cc1 | -54.1% (inactive) |
